PubChem BioAssay (NCATS)
Results filed as inconclusive are left out. The source made the active and inactive calls. Unless noted, calls come from the whole dose curve; as a rule, active = well fitted curve in the direction sought with a large enough effect; inconclusive = small, poorly fitted or top-dose-only effect, or another doubt; inactive = no such curve, though single readings can be large; an effect the other way counts as inactive or inconclusive.

What was measured:
[1] = target: Lysosomal acid glucosylceramidase (Homo sapiens) (UniProt P04062); experiment: Glucocerebrosidase-p2 (AID 348; in the data active = potency below about 10 µM; note: potency is the fitted concentration of half-maximal effect); details: purified GBA, blue fluorogenic substrate, 40 min
Outline: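 Normal human glucocerebrosidase (0.2 nM) with blue fluorogenic substrate (80 uM final) in citrate/phosphate pH 5.9 with 10mM sodium taurocholate, 0.01% tween-20; 40 min RT, NaOH/glycine stop; fluorescence Ex 365/Em 440; AC50 from a titration from 0.6 nM upwards.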

[2] = AP1 Signaling Pathway (AID 357; active = well fitted curve in either direction with a large enough effect, not every such curve was filed as active;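 note: ME-180 reporter cells stimulated with EGF at its EC50 level; % is set by controls: 0 for no effect and ±100 for the full control effect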); details: ME-180 AP-1-bla reporter, EGF-induced, beta-lactamase ratio, 5 h; at 7.69 µM (top of the series) unless noted
Outline: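 Modulation of EGF-driven AP-1 transcription was assessed with a beta-lactamase reporter in ME-180 cells. Compound and EC50 EGF were co-incubated 5 hours at 37 °C before 2.5-hour CCF4 loading at room temperature and dual-emission reading.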

[3] = target: Cytochrome P450 1A2 (Homo sapiens) (UniProt P05177); experiment: p450-cyp1a2 (AID 410; calls by dose curve; note: potency is the fitted concentration of half-maximal effect;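 for activity change, negative = inhibition: -100% = full effect of reference inhibitor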); details: recombinant CYP1A2, luciferin-ME demethylation, luminescence; series mostly up to 57 µM
Outline: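 Luminescent demethylation readout: Luciferin-ME (100uM, equal to Km) turned over by 20nM CYP1A2 for 60 min at room temperature after NADPH regeneration addition, following 10 min compound preincubation. Normalization used 57 uM furafylline as full inhibition.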

[4] = NFAT Signaling Pathway (AID 444; active = well fitted curve in either direction with a large enough effect, not every such curve was filed as active;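 note: carbachol stimulus at about its EC50 of 1 µM final; % is set by controls: 0 for no effect and ±100 for the full control effect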); details: Jurkat NFAT-bla M1, carbachol, beta-lactamase ratio, 5 h; at 7.69 µM (top of the series) unless noted
Outline: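 Jurkat cells with NFAT-driven β-lactamase reporter and co-expressed M1 receptor, stimulated with carbachol (final 1 uM, ~EC50), compound titration, 5 h at 37 °C. CCF4 loaded 1 h at RT; 460/530 nm ratio gave %activity and AC50.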

[5] = target: Glucocorticoid receptor (Homo sapiens) (UniProt P04150); experiment: GR-GFP Redistribution (AID 450;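 active = compounds whose dose series gives a full or clear partial fitted curve of increased nuclear translocation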; note: potency is the fitted concentration of half-maximal effect); details: U2OS GR-GFP nuclear translocation, laser cytometry, 2 h
[6] = target: Glucocorticoid receptor (Homo sapiens) (UniProt P04150); experiment: GR-EFC Redistribution (AID 451; calls by dose curve; note: potency is the fitted concentration of half-maximal effect); details: CHO-K1 GR-EFC translocation, beta-gal luminescence, 2 h
Outline: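 CHO-K1 cells expressing nuclear EA and GR-ED fragments of b-gal; compounds titrated up to 46 uM final, 2 h at 37 C. GR nuclear translocation read as complemented b-gal luminescence after 1 h RT detection.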

[7] = target: Mitogen-activated protein kinase 10 (Mus musculus) (UniProt Q61831); experiment: JNK3 AlphaScreen Assay (AID 530; active = well fitted curve in either direction with a large enough effect, not every such curve was filed as active;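 note: kinase came from lysate of stimulated human HepG2 cells; signal reports phosphorylation of biotinylated GST-cJun 1-79 at Ser73 with 10 µM ATP; % is set by controls: 0 for no effect and ±100 for the full control effect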); details: JNK3 lysate, c-Jun phosphorylation; series mostly up to 57.1 µM
Outline: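 Activity was read by AlphaScreen after JNK3-containing HepG2 lysate (cytokine pre-activated) phosphorylated biotinylated GST-cJun with 10 uM ATP at room temperature. Phospho-Ser73 cJun antibody with Protein-A acceptor beads provided detection.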

[8] = target: Cytochrome P450 3A4 (Homo sapiens) (UniProt P08684); experiment: qHTS Assay for Activators of Cytochrome P450 3A4 (AID 885); details: recombinant CYP3A4, Luciferin-PPXE luminescence, 60 min; series mostly up to 57.1 µM; note: nearly all actives have a fitted effect of over 65% in size
Outline: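 Activators are scored by enhanced luminescence from CYP3A4 conversion of luciferin-PPXE (25uM, equal to KM) to luciferin, after 60 min at RT with an NADPH-regenerating system.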

[9] = target: Dual specificity protein kinase CLK4 (Homo sapiens) (UniProt Q9HAZ1); experiment: qHTS Assay for Inhibitors of CDC-like Kinase 4 (Kinase-Glo Assay) (AID 1770); details: recombinant Clk4, Kinase-Glo ATP depletion luminescence; series mostly up to 66.7 µM; note: potency is the fitted concentration of half-maximal effect; nearly all actives have a fitted effect of over 65% in size
Outline: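 Recombinant human Clk4 (25 nM) phosphorylated RS repeat peptide (100 uM) with 1 uM ATP in Tris pH 7.5/MgCl2/EGTA/DTT/Triton buffer for 4.5 h at room temperature. Residual ATP was quantified by Kinase-Glo luciferase luminescence.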

[10] = target: Dual specificity protein kinase CLK4 (Homo sapiens) (UniProt Q9HAZ1); experiment: qHTS Assay for Inhibitors of CDC-like Kinase 4 (ADP-Glo Assay) (AID 1771); details: recombinant CLK4, ADP-Glo luminescence; series mostly up to 80 µM; note: potency is the fitted concentration of half-maximal effect; nearly all actives have a fitted effect of over 70% in size
Outline: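 ADP production was read by ADP-Glo luminescence after residual ATP depletion, following 1 h room-temperature reaction of 25 nM Clk4, 1 uM ATP and 100 uM RS peptide with MgCl2, EGTA, DTT and Triton X-100.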

[11] = target: Dual specificity protein kinase CLK4 (Homo sapiens) (UniProt Q9HAZ1); experiment: qHTS Assay for Inhibitors of CDC-like Kinase 4 (ADP-FP Assay) (AID 1795); details: Transcreener ADP fluorescence polarization; series mostly up to 50 µM; note: % is set by controls: 0 for no effect and ±100 for the full control effect; nearly all actives have a fitted effect of over 60% in size
Outline: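 Recombinant human Clk4 (6.25 nM) phosphorylated RS repeat peptide (100 uM) with 1 uM ATP in Tris pH 7.5/MgCl2/EGTA/DTT/Triton buffer for one hour. ADP was quantified by Transcreener competitive fluorescence polarization against an ADP calibration curve.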

[12] = target: Ubiquitin carboxyl-terminal hydrolase 1 (Homo sapiens) (UniProt O94782); experiment: Inhibitors of USP1/UAF1: Pilot qHTS (AID 504865); details: purified USP1/UAF1, Ub-rhodamine cleavage fluorescence; series mostly up to 54.9 µM; note: potency is the fitted concentration of half-maximal effect; nearly all actives have a fitted effect of over 35% in size
Outline: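 USP1/UAF1 complex (1nM) preincubated with compound 15 min at room temperature, then Ub-Rho substrate (150nM final) added. Fluorescence read kinetically at 480/540 nm, 6 reads every 60 seconds. Buffer: 50mM HEPES pH 7.8, 0.5mM EDTA, 0.1 mg/ml BSA, 1mM TCEP, 0.01% Tween-20.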

[13] = Primary qHTS for small molecule stabilizers of the endoplasmic reticulum resident proteome: Secreted ER Calcium Modulated Protein (SERCaMP) assay (AID 1508630); details: SH-SY5Y GLuc-SERCaMP (Gaussia luciferase released on ER calcium loss) secretion, thapsigargin, luminescence; series mostly up to 38.4 µM; note: % is set by controls: 0 for no effect and ±100 for the full control effect
Outline: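 The SH-SY5Y reporter protocol was run at 3 concentrations up to 38.3 uM (primary) or 11 concentrations (follow-up): 16 h compound, 100 nM thapsigargin for 4 h, then extracellular luciferase luminescence.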

[14] = target: Rap guanine nucleotide exchange factor 3 (Homo sapiens) (UniProt O95398); experiment: Confirmatory qHTS for antagonist of cAMP-regulated guanine nucleotide exchange factor 3 (EPAC1) (AID 1645880); details: EPAC1 Rap1B-BODIPY-GDP exchange, fluorescence; series mostly up to 115 µM;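 note: plate controls were DMSO only for no effect and full effect of the ATA control for full effect; nearly all actives have a fitted effect of over 55% in size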
Outline: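 Released BODIPY-GDP fluoresces less than Rap1-bound BODIPY-GDP; the signal is followed at 480/540 nm at 5-min intervals over 30 min, after 5 min at room temperature. Reactions contain 100 nM EPAC1, 250 nM RAP1B-BODIPY-GDP and 50 uM GDP; results are normalized to ATA and DMSO.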

[15] = target: Rap guanine nucleotide exchange factor 3 (Homo sapiens) (UniProt O95398); experiment: Confirmatory qHTS for agonist of cAMP-regulated guanine nucleotide exchange factor 3 (EPAC1) (AID 1645881); details: EPAC1 Rap1B BODIPY-GDP exchange fluorescence; series mostly up to 154 µM;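 note: EPAC1 catalysed release of BODIPY-GDP from Rap1B seen as fluorescence loss; 100% = effect of cAMP agonist control; nearly all actives have a fitted effect of over 75% in size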
[16] = target: Rap guanine nucleotide exchange factor 4 (Homo sapiens) (UniProt Q8WZA2); experiment: Confirmatory qHTS for agonist of cAMP-regulated guanine nucleotide exchange factor 4 (EPAC2) (AID 1645884); details: EPAC2 GEF activity, Rap1B-BODIPY-GDP fluorescence; series mostly up to 154 µM;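 note: nucleotide exchange releases bodipy-GDP from Rap1 and this lowers its fluorescence; % is set by controls: 0 for no effect and ±100 for the full control effect; nearly all actives have a fitted effect of over 65% in size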
[17] = target: Rap guanine nucleotide exchange factor 4 (Homo sapiens) (UniProt Q8WZA2); experiment: Confirmatory qHTS for antagonist of cAMP-regulated guanine nucleotide exchange factor 4 (EPAC2) (AID 1645885); details: EPAC2 Rap1B-BODIPY-GDP exchange fluorescence, biochemical; series mostly up to 114 µM; note: nearly all actives have a fitted effect of over 25% in size; note: potency is the fitted concentration of half-maximal effect
[18] = qHTS Assay for Lipid Storage Modulators (AID 1519; calls by dose curve); details: Drosophila S3 cells, BODIPY lipid droplet/cell ratio, laser cytometry, cells loaded with oleic acid
Outline: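 Cells seeded at 5,000 per well were treated with compounds over a concentration series and loaded with oleic acid (400 uM, as added). Lipid droplet fluorescence (488 nm excitation, 500-530 nm channel) was read by laser-scanning cytometry and normalized to 20 uM Triacsin C.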

[19] = Stat Signaling Pathway (AID 446; active = well fitted curve in either direction with a large enough effect, not every such curve was filed as active); details: ME-180 (cervical carcinoma) SIE beta-lactamase reporter, IL-6 stimulated, 5 h; at 7.69 µM (top of the series) unless noted
Outline: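 Emission at 460 and 530 nm (excitation 405 nm) reports SIE-controlled beta-lactamase in ME-180 cells. Cells received compound with 40 pM IL-6 for 5 hrs at 37 C; data scaled between 300 pM IL-6 and 125 nM JAK-inhibitor controls.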

[20] = target: 3',5'-cyclic-AMP phosphodiesterase 4B (Homo sapiens) (UniProt Q07343); experiment: qHTS Assay for Inhibitors of PDE-IV (AID 607; active = well fitted activation curve with a large enough effect in the main read-out, with a control signal flat, not every such curve was filed as active; note: % of control where 0% means no effect); details: HEK293 ACTOne CNG channel cells, membrane potential fluorescence; series mostly up to 22.9 µM
Outline: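 The readout is membrane depolarisation from a cAMP-sensing CNG channel, detected with a potential dye at ex 535/em 590. Cells were HEK293-derived (endogenous PDE-IV) at 1000 cells/well, titrated up to 22.9 uM final.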

Chain of Lysosomal acid glucosylceramidase (Homo sapiens) (P04062 whole entry, looked up): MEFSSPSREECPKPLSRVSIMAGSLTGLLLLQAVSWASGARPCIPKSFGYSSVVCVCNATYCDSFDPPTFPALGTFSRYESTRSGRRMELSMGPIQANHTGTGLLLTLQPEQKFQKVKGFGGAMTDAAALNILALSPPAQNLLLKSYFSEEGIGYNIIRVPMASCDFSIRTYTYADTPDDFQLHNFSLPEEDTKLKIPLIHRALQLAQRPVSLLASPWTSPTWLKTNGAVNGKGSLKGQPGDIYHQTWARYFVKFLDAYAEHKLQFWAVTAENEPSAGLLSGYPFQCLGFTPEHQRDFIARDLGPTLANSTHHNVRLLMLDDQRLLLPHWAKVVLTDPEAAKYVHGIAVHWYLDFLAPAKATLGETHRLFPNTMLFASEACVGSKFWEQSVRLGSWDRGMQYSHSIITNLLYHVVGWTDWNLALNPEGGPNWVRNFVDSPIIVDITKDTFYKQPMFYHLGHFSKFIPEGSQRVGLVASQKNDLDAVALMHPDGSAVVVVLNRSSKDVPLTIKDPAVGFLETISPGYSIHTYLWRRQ
Chain of Cytochrome P450 3A4 (Homo sapiens) (P08684 whole entry, looked up): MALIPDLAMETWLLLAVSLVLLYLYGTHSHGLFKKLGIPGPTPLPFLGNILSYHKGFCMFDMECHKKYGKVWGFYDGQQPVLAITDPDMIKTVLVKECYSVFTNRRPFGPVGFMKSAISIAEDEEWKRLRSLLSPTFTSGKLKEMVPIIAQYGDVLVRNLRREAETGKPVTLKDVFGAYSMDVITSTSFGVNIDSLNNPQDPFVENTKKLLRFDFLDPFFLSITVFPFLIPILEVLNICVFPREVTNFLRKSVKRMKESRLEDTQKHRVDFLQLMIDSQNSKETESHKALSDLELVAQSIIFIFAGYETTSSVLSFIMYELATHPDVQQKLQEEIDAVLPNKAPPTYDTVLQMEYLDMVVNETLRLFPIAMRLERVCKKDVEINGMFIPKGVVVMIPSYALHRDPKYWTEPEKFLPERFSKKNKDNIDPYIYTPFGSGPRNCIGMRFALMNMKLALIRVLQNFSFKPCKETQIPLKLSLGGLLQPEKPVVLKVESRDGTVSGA
Chain of Rap guanine nucleotide exchange factor 3 (Homo sapiens) (O95398 whole entry, looked up): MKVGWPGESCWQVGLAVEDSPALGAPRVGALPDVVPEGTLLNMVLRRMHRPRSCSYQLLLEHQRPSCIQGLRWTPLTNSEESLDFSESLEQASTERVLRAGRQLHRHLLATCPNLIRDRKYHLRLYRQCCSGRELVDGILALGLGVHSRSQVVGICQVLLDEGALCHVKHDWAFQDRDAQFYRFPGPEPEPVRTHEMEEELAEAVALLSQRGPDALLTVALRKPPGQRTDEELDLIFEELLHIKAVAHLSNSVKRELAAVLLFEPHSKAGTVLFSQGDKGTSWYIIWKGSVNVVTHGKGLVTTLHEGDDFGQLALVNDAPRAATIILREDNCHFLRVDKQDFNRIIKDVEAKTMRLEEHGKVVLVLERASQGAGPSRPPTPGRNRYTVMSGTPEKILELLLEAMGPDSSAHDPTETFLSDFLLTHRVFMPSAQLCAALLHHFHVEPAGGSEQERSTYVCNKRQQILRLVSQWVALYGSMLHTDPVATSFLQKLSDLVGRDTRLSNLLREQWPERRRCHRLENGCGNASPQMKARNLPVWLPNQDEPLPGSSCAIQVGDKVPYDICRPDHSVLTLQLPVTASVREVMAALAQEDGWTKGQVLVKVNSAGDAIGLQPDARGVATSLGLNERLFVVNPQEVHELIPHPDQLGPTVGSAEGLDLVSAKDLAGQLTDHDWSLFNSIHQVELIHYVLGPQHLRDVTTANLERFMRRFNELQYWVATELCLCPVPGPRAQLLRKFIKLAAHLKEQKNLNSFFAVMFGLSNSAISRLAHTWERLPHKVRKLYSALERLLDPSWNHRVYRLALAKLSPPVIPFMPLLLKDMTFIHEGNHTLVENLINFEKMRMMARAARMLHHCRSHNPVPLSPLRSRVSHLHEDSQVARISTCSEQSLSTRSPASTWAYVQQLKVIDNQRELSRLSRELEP
Chain of Cytochrome P450 1A2 (Homo sapiens) (P05177 whole entry, looked up): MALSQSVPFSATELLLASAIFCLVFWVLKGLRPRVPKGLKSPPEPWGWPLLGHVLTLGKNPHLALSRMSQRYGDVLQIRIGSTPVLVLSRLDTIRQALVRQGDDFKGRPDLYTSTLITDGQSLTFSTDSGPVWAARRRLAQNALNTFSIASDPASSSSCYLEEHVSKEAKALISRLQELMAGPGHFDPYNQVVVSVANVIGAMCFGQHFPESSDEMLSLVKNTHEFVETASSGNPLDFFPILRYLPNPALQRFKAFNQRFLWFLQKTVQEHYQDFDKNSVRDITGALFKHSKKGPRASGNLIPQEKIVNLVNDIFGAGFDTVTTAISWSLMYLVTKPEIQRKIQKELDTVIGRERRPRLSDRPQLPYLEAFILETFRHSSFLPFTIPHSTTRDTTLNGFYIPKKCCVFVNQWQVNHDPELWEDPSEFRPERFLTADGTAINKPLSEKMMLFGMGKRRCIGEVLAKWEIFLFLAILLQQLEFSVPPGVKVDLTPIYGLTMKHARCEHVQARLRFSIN
Chain of Dual specificity protein kinase CLK4 (Homo sapiens) (Q9HAZ1 whole entry, looked up): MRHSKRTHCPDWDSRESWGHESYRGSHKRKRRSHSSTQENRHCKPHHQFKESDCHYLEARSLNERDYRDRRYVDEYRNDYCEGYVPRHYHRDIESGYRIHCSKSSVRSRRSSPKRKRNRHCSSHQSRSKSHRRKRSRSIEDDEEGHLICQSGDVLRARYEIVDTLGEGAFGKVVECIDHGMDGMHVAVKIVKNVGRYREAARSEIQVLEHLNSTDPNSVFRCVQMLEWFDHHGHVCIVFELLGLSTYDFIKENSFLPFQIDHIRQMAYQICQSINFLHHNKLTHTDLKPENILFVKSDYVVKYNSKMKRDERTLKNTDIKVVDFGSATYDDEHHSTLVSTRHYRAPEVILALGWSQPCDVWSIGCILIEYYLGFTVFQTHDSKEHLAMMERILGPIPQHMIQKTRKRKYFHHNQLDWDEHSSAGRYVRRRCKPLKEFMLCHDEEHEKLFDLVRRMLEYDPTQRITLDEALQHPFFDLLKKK
Chain of 3',5'-cyclic-AMP phosphodiesterase 4B (Homo sapiens) (Q07343 whole entry, looked up): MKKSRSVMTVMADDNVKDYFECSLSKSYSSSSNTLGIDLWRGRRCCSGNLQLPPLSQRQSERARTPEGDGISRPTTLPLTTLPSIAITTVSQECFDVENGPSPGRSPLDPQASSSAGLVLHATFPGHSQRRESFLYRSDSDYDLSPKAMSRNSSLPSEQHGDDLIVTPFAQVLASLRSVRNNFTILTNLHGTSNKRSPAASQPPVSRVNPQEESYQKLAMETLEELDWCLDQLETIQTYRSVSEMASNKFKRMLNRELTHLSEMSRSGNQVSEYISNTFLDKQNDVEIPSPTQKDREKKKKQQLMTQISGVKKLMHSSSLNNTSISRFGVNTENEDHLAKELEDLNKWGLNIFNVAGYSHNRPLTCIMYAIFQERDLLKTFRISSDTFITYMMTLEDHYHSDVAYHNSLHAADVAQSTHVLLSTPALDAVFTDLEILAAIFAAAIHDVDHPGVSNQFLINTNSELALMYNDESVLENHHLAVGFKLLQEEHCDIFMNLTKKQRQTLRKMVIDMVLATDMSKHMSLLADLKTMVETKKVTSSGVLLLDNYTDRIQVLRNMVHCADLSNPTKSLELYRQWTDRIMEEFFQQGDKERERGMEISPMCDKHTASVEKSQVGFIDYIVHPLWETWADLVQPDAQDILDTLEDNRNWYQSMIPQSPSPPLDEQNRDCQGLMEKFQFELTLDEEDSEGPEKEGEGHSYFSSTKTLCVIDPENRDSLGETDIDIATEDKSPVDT
Chain of Glucocorticoid receptor (Homo sapiens) (P04150 whole entry, looked up, the tested form may be a part): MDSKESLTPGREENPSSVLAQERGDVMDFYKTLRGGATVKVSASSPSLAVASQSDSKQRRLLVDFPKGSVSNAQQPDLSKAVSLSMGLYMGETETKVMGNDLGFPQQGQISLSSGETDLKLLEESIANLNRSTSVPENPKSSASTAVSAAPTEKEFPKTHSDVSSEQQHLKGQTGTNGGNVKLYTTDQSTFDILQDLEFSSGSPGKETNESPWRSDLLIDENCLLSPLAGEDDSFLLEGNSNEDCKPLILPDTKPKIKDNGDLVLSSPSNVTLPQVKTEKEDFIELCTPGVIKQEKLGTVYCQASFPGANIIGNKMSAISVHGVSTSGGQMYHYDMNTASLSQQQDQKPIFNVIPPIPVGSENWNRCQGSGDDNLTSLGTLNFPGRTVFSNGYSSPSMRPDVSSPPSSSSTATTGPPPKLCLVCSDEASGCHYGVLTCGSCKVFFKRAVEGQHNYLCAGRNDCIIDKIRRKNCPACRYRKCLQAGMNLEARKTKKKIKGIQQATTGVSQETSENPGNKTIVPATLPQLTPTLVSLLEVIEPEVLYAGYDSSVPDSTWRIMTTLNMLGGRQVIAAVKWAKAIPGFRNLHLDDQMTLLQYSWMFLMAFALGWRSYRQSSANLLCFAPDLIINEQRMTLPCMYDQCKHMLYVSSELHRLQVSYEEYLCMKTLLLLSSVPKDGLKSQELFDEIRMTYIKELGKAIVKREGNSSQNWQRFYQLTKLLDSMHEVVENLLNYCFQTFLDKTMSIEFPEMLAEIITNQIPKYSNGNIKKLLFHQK

Cc1ccccc1-c1nc(N(C)Cc2ccco2)c2ccccc2n1
inactive: Potency [1] > 11.4 µM | activity change, negative = inhibition [2] 13.9% | activity change, negative = inhibition [4] -24% | Potency [5] > 46 µM | Potency [6] > 46 µM | Potency [7] | Potency [8] | Potency [11] | outcome [13] | Potency [14] | Potency [15] | Potency [16]
active: Potency [3] 1.58 µM | Potency [9] 20 µM | Potency [10] 28.2 µM | Potency [12] 28.2 µM | Potency [17] 35 µM

CS(=O)(=O)c1ccc(Cn2c3c(c4cc(F)cc(F)c42)CCC[C@H]3CC(=O)O)cc1
15%: max response ([18]; measured here: cell count channel max response)
14.3%: max response ([18]; measured here: lipid channel max response)
inactive: Potency [3] | Potency [5] > 46 µM | Potency [6] > 46 µM | Potency [7] | Potency [8] | activity change, negative = inhibition ([18]; at 57.5 µM (top of the series)) -2.09% | outcome [13]

COC(=O)N1CCC2(CCCN(c3cccc(-c4ccccc4)c3)C2)CC1
inactive: Potency [1] > 11.4 µM | activity change, negative = inhibition [2] 3.74% | activity, negative = inhibition [19] -6.31% | Potency [6] > 46 µM | Potency [7] | Potency [20] | outcome [13] | Potency [14] | Potency [15] | Potency [16] | Potency [17]

O=c1c(-c2ccc(F)c(F)c2)nc2cncnc2n1Cc1ccccc1Cl
inactive: Potency [1] > 11.4 µM | activity change, negative = inhibition [2] 4.57% | activity change, negative = inhibition [4] -7.38% | activity, negative = inhibition [19] 9.03% | Potency [5] > 9.22 µM | Potency [6] > 46 µM | Potency [7] | Potency [8] | outcome [13] | Potency [14] | Potency [15] | Potency [16]
active: Potency [3] 5.01 µM

Cn1c(=O)c(CCc2ccccc2)nc2cnc(Oc3ccccc3)nc21
inactive: Potency [1] > 11.4 µM | activity change, negative = inhibition [2] -15.2% | activity change, negative = inhibition [4] -7.88% | activity, negative = inhibition [19] -2.24% | Potency [5] > 9.22 µM | Potency [6] > 46 µM | Potency [7] | Potency [20] | outcome [13] | Potency [14] | Potency [15] | Potency [16] | Potency [17]

COc1cc(/C=C\c2ccc(OC)cc2OC)cc(OC)c1
active: Potency [3] 0.794 µM
inactive: Potency [5] > 46 µM | Potency [6] > 46 µM | Potency [20] | Potency [8] | outcome [13] | Potency [14] | Potency [15] | Potency [16]

CN(C)c1ncc2nc(CCc3ccccc3)c(=O)n(Cc3ccc(F)cc3)c2n1
active: Potency [3] 10 µM
inactive: Potency [1] > 11.4 µM | activity change, negative = inhibition [2] 8.4% | activity change, negative = inhibition [4] -4.39% | activity, negative = inhibition [19] 13.2% | Potency [5] > 9.22 µM | Potency [6] > 46 µM | Potency [20] | Potency [8] | outcome [13] | Potency [14] | Potency [15] | Potency [16] | Potency [17]
